From PubChem
Compounds with a hit are over-represented: about 27% of the library has one in this group of screens.
CYP2C19 act: activators of human cytochrome P450 2C19. recombinant CYP2C19, luciferin-H EGE luminescence; stronger effect = higher value; 0 = fully inhibited enzyme, 1 = untreated enzyme. 96,000 tested, under 10 active. P33261. activation factor at 5 µM;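 active means activation factor of at least 2 at 5 µM in the primary screen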;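 further: 0 = wells with 2.5 mM tranylcypromine and 1 = vehicle-only wells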
Target sequence (P33261 whole entry, looked up): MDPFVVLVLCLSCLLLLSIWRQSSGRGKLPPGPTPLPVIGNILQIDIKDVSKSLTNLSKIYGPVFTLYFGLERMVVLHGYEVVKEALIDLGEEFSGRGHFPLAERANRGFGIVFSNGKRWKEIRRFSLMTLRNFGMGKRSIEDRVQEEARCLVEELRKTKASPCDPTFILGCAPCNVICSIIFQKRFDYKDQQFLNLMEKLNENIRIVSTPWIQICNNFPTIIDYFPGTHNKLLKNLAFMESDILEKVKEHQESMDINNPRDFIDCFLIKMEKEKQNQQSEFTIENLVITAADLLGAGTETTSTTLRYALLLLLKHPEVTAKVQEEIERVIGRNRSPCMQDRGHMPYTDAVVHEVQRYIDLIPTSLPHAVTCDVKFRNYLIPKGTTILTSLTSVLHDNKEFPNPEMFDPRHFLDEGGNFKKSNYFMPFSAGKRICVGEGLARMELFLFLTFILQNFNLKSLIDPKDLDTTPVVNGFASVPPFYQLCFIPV
CYP2C9 inhib: blocks human cytochrome P450 2C9. P11712. CYP2C9 Supersomes, luciferin-H conversion, luminescence. 96,000 tested, 20% active. AID 777. inhibition, % at 5 µM;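 active means blocking of liver enzyme CYP2C9 beyond about 50% at 5 µM, limit read from the data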
sEH activator: increases human soluble epoxide hydrolase activity. AID 717. 91,000 tested, 0.04% active. activation, % at 2 µM. purified human sEH enzymatic activity, activator screen; in the data active means activation above about 37%
sEH inhibitor: blocks human soluble epoxide hydrolase activity; inhibition, % at 2 µM; AID 707; 91,000 tested, 0.34% active; P34913; recombinant human sEH enzymatic activity assay; in the data active means inhibition above about 80%
CYP2C9 activ: CYP2C9 (human) activation; recombinant CYP2C9, luciferin-H conversion, luminescence; stronger effect = higher value; factor 1 = untreated enzyme, 0 = blocked; 96,000 tested, 1.4% active; P11712; activation factor at 5 µM;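 active means activation factor of 2 or more for CYP2C9 at a 5 µM dose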;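 further: 0 = sulfaphenazole-blocked wells and 1 = vehicle-only wells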
CYP2C19 inh: human CYP2C19 inhibition | P33261 | CYP2C19 Supersomes, luciferin-H EGE luminescence, 30 min | inhibition, % at 5 µM | 96,000 tested, 21% active | AID 778;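 active means CYP2C19 inhibition above a set limit at 5 µM in the primary screen, cut at about 50% in these data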;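 further: plate controls were negative control wells for no effect and 2.5 mM tranylcypromine positive control for full effect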
The depositor's hits bear a star; x = no result shown.

SMILES | CYP2C19 act | CYP2C9 inhib | sEH activator | sEH inhibitor | CYP2C9 activ | CYP2C19 inh
CCCc1nnc(NC(=O)CCC(=O)N2CCN(c3ccccn3)CC2)s1 | 1 | 12.7 | 13.4 | -13.3 | 0.9 | -1.7
COCCCNCC(=O)c1c(N)n(Cc2ccccc2)c(=O)n(C)c1=O | 1 | 12.6 | x | x | 0.9 | 0.5
COc1ccc(N2CCC(CNC(=O)Nc3ccc(OC)cc3OC)C2)cc1 (configuration not stated) | 0.4 | 35.8 | -46.0 | 44.5 | 0.6 | 61.7*
O=c1oc(-c2ccccc2F)nc2c1cnn2-c1ccccc1 | 0.9 | 3.4 | 0.9 | -2.6 | 1 | 9.0
CCOc1cc(C2NC(=O)NC(C)=C2C(=O)NCc2ccccc2)c(Cl)cc1O (configuration not stated) | 0.9 | 9.6 | 4.0 | -6.5 | 0.9 | 8.7
O=C(c1cc2ccccc2oc1=O)N1CCN(Cc2ccc3c(c2)OCO3)CC1 | 0.8 | -19.7 | x | x | 1.2 | 23.5
O/N=C(\c1ccc(Cl)cc1)c1ncc(C(F)(F)F)cc1Cl | 0 | 86.5* | 12.3 | -15.5 | 0.1 | 98.0*
CC(C)c1ccc(SCc2noc(C(=O)NCC3CCCO3)c2C(=O)O)cc1 (configuration not stated) | 0.8 | 60.7* | 9.1 | -2.9 | 0.4 | 20.6
COc1ccc(CCNC(=O)c2c(C)noc2C)cc1 | 0.9 | 11.7 | -2.5 | 5.9 | 0.9 | 13.8
CCc1ccc(C2=NN(c3ccc(S(N)(=O)=O)cc3)C(c3ccc(F)cc3)C2)cc1 (configuration not stated) | 0.6 | 37.6 | 20.6 | -17.3 | 0.6 | 45.0
O=C(CN1CCOCC1)Nc1nc2ccc(Br)cc2s1 | 0.8 | 65.2* | -4.8 | 4.9 | 0.3 | 15.4
O=C(NCCc1ccc(Cl)cc1)C1CCN(c2cnccn2)CC1 | 0.5 | 65.5* | -58.8 | 59.4 | 0.3 | 52.1*
COc1cccc(C2CC(c3ccccc3)Nc3ncnn32)c1 (configuration not stated) | 0.1 | 43.5 | 7.1 | -4.4 | 0.6 | 94.7*
Cc1cc(C(=O)NCCCN2CCOCC2)n(-c2ccccc2)n1 | 1 | 13.8 | 2.0 | -2.1 | 0.9 | 2.0
CC1CN(CC(=O)Nc2cccc(C(=O)Nc3cccc(C(F)(F)F)c3)c2)CC(C)O1 (configuration not stated) | 0.5 | 77.2* | -44.6 | 45.6 | 0.2 | 54.2*
COc1ccc(Cc2nc(-c3ccc(Br)o3)no2)cc1OC | 0.1 | 64.9* | 12.8 | -15.8 | 0.4 | 87.7*
CCOC(=O)C1=C(C)N2C(=C(C#N)[C@@H]1c1ccc(C(=O)OC)cc1)SC[C@@]2(O)C(C)(C)C | 0 | 98.3* | x | x | 0 | 97.3*
COc1ccc(CCNc2cc(=O)[nH]c(N)n2)cc1 | 1 | -13.9 | -20.4 | 22.7 | 1.1 | 3.3
CCN(Cc1ccccc1)Cc1cc(OC)cc(OC)c1 | 0.1 | 34.7 | 6.9 | -5.2 | 0.7 | 94.9*
CCOC(=O)N1CCC(NC(=O)c2cccn3c(=O)c4cc(Br)ccc4nc23)CC1 | 0.4 | 86.0* | 0.5 | -2.5 | 0.1 | 63.7*
CCOC(=O)CSc1nc2ccccc2c(=O)n1C1CCCC1 | 0.8 | 36.2 | 23.5 | -19.6 | 0.6 | 16.2
Cn1nc(C(F)(F)F)c2cc(C(=O)Nc3ccc(F)cc3F)sc21 | 0.9 | -61.4 | -10.4 | 8.6 | 1.6 | 7.3
COCCCNC(=O)c1ccc(N(C)S(=O)(=O)c2ccc(OC)cc2)cc1 | 0.9 | 69.5* | -6.4 | 8.8 | 0.3 | 12.2
Cc1ccc(-c2nc(SCC(=O)NCCN3C(=O)CSC3=O)[nH]c2-c2ccc(C)cc2)cc1 | 1 | 64.5* | 5.0 | -3.6 | 0.4 | -1.3
COC(=O)c1ccc(-n2cnc(Cl)n2)c(F)c1 | 0.9 | 4.8 | 8.3 | -5.8 | 1 | 5.2
SMILES | CYP2C19 act | CYP2C9 inhib | sEH activator | sEH inhibitor | CYP2C9 activ | CYP2C19 inh
O=C1c2ccccc2C(Nc2cccnc2)N1Cc1ccc2c(c1)OCO2 (configuration not stated) | 0.4 | 29.2 | x | x | 0.7 | 57.0*
CC(=O)/C(=N/Nc1cccc(C)c1)N1CCOCC1 | 0.3 | 67.5* | -0.6 | 3.3 | 0.3 | 66.6*
Cc1ccc(-c2nnn(CC(=O)N(CC(=O)NC3CCCCC3)c3cnc4ccccc4c3)n2)o1 | x | x | -1.5 | 1.7 | x | x
COC(=O)c1ccc(C)c(NS(=O)(=O)c2ccc3c(c2)OCCO3)c1 | 0.1 | 62.3* | 13.5 | -16.4 | 0.4 | 91.3*
CC(C)CCNC(=O)CN(CCCN1CCOCC1)C(=O)Cn1nnc(-c2ccc(F)cc2)n1 | 0.6 | 52.2* | x | x | 0.5 | 39.2
COc1ccc(OC)c(C(=O)CN2C(=O)NC(C)(c3ccccc3)C2=O)c1 (configuration not stated) | 0 | -96.5 | 6.4 | -4.2 | 2* | 98.8*
Cn1c(CSc2nc3ccccc3s2)nc2ccccc21 | 0 | 77.8* | 1.8 | -1.4 | 0.2 | 98.1*
O=C(NC1CCN(Cc2ccccc2)CC1)C1CCCN(c2nnc(-n3cccc3)s2)C1 (configuration not stated) | 0.9 | 49.1 | x | x | 0.5 | 11.8
Cn1c(NCCCN2CCOCC2)nc2c1c(=O)n(Cc1ccc(Cl)c(Cl)c1)c(=O)n2C | 0.9 | 6.1 | x | x | 0.9 | 14.4
COCCNC(=O)C(OC(=O)c1cc2oc(C)cc2n1C)C(C)C (configuration not stated) | 0.8 | 18.1 | -3.7 | 3.6 | 0.8 | 18.3
CC(C)(C)c1ccccc1OCCOCCSc1ncccn1 | 1.4 | -17.5 | 7.5 | -9.5 | 1.2 | -35.3
COC(=O)COc1cccc(-n2cnnn2)c1 | 0.9 | 6.0 | -7.5 | 6.3 | 0.9 | 8.0
CCn1c(SCc2nc3ccccc3s2)nnc1-c1cccs1 | 0 | 54.1* | -15.7 | 18.0 | 0.5 | 98.5*
O=C(CN(Cc1ccccc1Cl)C(=O)c1ccc(CN2CCOCC2)o1)NCC1CCCO1 (configuration not stated) | 1 | 1.3 | -12.6 | 15.1 | 1 | -0.2
O=C(NNc1nc2ccccc2s1)C1CC1 | 1 | -5.9 | 0.6 | 1.6 | 1.1 | 1.6
COC(=O)c1cc(=O)c2ccc(OC)cc2o1 | 0.9 | -4.4 | x | x | 1 | 13.2
COC(=O)C1=C(C)NC(=O)CC1c1cc(Br)ccc1F (configuration not stated) | 0.7 | 31.7 | 4.5 | -4.3 | 0.7 | 27.3
CC1(C)Cn2c(nnc2-c2cccc(O)c2)S1 | 0.8 | 10.3 | -3.8 | 1.6 | 0.9 | 16.7
CC(=O)c1c(C)nn(CC(O)Cn2c3c(c4cc(C)ccc42)CCCC3=O)c1C (configuration not stated) | 0.5 | 66.9* | 2.6 | -3.9 | 0.3 | 54.3*
N=c1nc(SCCC(=O)O)ss1 | 1 | 0.8 | 16.8 | -16.3 | 1 | -1.9
CCOC(=O)Cn1nnnc1CN(Cc1ccccc1)Cc1cc2cc(CC)ccc2[nH]c1=O | 0.5 | 62.5* | x | x | 0.4 | 48.2
CCc1nnc(NC(=O)c2ccc(S(=O)(=O)N(CC)Cc3ccccc3)cc2)o1 | 1 | 95.1* | -7.4 | 6.2 | 0 | -0.1
